This is part of a sample that, as a whole, favours compounds with a hit. Of some 83,000 tested, about 20% had one in any assay.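 Step 1: grow cells in 96-well plates. Step 2: add test compound at a single concentration. Step 3: incubate 48 h. Step 4: record percent growth.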 A number with no mark means an inactive call. Calls of active or inactive are those of the source. How the source made its calls: active means growth percent below 10; inactive means the rest.
What was measured:
Experiment in all cases: NCI-60 one-dose screen, 48 h (100 = growth as untreated, 0 = no growth, -100 = all killed)
Details in all cases: 10 µM unless noted
T-47D breast = tested on: T-47D breast
BT-549 breast = tested on: BT-549 breast
MDA-MB-435 melanoma = tested on: MDA-MB-435 melanoma
MCF7 breast = tested on: MCF7 breast
HCT-116 colon = tested on: HCT-116 colon
HCC-2998 colon = tested on: HCC-2998 colon
KM12 colon = tested on: KM12 colon
SW-620 colon = tested on: SW-620 colon

SMILES | growth (T-47D breast) | growth (BT-549 breast) | growth (MDA-MB-435 melanoma) | growth (MCF7 breast) | growth (HCT-116 colon) | growth (HCC-2998 colon) | growth (KM12 colon) | growth (SW-620 colon)
C=CCc1c(O)c(C(=O)/C=C/c2ccc(Cl)cc2)c(OC)c2ccoc12 | 39.9% | 47.8% | 18.2% | 21.4% | 17.2% | 63.3% | 41.1% | –
OCc1cccc(-c2ccc3ncc(-c4nc(NC5CC5)ncc4F)n3c2)c1 | -2.9% (active) | -7.54% (active) | -31.7% (active) | -19.3% (active) | 1.41% (active) | -0.971% (active) | -18.8% (active) | –
Cc1cccc(N2CCN(CC(O)COc3ccc(Cl)cc3)CC2)c1 (stereo not given) | 94.4% | 100% | 84.1% | 121% | 89.9% | – | 97.1% | 103%
Cc1cccc(Cl)c1NC(=O)c1ccc2nc(NC(=O)NCCN(C)C)sc2c1 | 88.1% | 82.1% | 47% | 48.9% | 92.1% | 105% | 97.1% | –
CCSc1nc(NC)c2cc(-c3ccc(C(F)(F)F)cc3)ccc2n1 | 91.4% | 94.4% | 102% | 92.8% | 96.9% | 111% | 103% | –
COc1cccc(CNc2ncnc3c2ncn3C2OC(CO)C(O)C2O)c1O (stereo not given) | 16.6% | -9.05% (active) | 5.51% (active) | 65.5% | 10.2% | – | 36.6% | 6.4% (active)
COc1ccc(/C=C2\COc3ccc(O)cc3C2=O)c(OC)c1OC | 64.7% | 72.3% | 24.9% | 24.5% | 70.8% | 86.4% | 44.3% | –
COc1cc(/C=C\c2cc(/C=C\c3ccc(O)c(OC)c3)n(C(=O)COc3ccc(Cl)cc3Cl)n2)ccc1O | 15% | 1.41% (active) | -12.1% (active) | 4.21% (active) | 3.48% (active) | 38.5% | 9.93% (active) | –
Cn1c(-c2ccc(Br)cc2)c(O)c(=O)c2c(F)cccc21 | 57.7% | 70.6% | – | 37.1% | 35.1% | 64.5% | 53.3% | 51%
COc1ccc(-c2csc(N(C(=O)N3CCN(c4cc5c(cc4F)c(=O)c(C(=O)O)cn5C4CC4)CC3)c3ccccc3)n2)cc1 | 17.1% | -4.67% (active) | – | 8.74% (active) | 6.33% (active) | 24.1% | 5.96% (active) | 17.4%
Brc1ccc(-n2cc(-c3nn[nH]n3)c(-c3cccs3)n2)cc1 | 95.6% | 95.3% | – | 90.1% | 91.5% | 105% | 103% | 102%
C#COc1cccc(Nc2ncnc3ncc(NC(=O)CCl)cc23)c1 | 30.5% [6.25 µM] | 28.6% [6.25 µM] | – | -0.408% [6.25 µM] (active) | -32.6% [6.25 µM] (active) | 51.5% [6.25 µM] | 15.7% [6.25 µM] | -55.1% [6.25 µM] (active)
CN(C)c1ccc(Nc2cc(-c3cccc(OC(F)(F)F)c3)nc3ccc(N4CCCC4)cc23)cc1 | 70.5% | -49.6% (active) | – | -14.7% (active) | -31.2% (active) | 91.1% | -45.5% (active) | -48.1% (active)
CCOC(=O)/C=C1\S/C(=N\Nc2cc(=O)[nH]c3ccc(Cl)cc23)N(c2ccccc2)C1=O | 66.8% | 93.7% | – | 34.3% | 38.9% | 105% | 98.5% | 77.3%
COc1cc(CNS(=O)(=O)c2ccc(C)cc2)ccc1OCc1cn(-c2ccc(Br)cc2)nn1 | 101% | 110% | – | 88% | 100% | – | 103% | 99.1%
CO[C@]12C=C/C(=C(/C(=O)OCc3cccnc3)C(=O)CCCCCCCC[C@@]3(OC)C=C/C(=C(/C(=O)OCc4cccnc4)C(=O)CCCCCCCC1)O3)O2 | 38.4% | -24.7% (active) | – | 18.5% | -35.5% (active) | -79.2% (active) | -70.4% (active) | 13.8%
CC1(C)CC[C@]2(c3nnc(-c4ccncc4)o3)CC[C@H]3C(=CC[C@H]4[C@@]3(C)CC[C@H]3C(C)(C)C(=O)CC[C@]43C)[C@@H]2C1 | 67.4% | 88.1% | – | 53.5% | 29% | 75.3% | 70% | 59%

SMILES | growth (T-47D breast) | growth (BT-549 breast) | growth (MDA-MB-435 melanoma) | growth (MCF7 breast) | growth (HCT-116 colon) | growth (HCC-2998 colon) | growth (KM12 colon) | growth (SW-620 colon)
CCN1CCN(Cc2cn(CC(=O)Nc3ccc4c(ccn4Cc4ccccc4)c3)nn2)CC1 | 91.1% | 96.1% | – | 99.5% | 99.2% | 110% | 101% | 99.3%
O=S(=O)(Nc1ccc(Cl)cc1)c1ccc(-c2cnc(C3CC3)o2)cc1 | 22.6% | 51.8% | – | 18.7% | 21.2% | 40.3% | 20.9% | 17.4%
O=C(c1ccc(-c2ccccc2)cc1)c1ccc([N+](=O)[O-])cc1 | 92.8% | 94.5% | – | 95.9% | 92.6% | – | 97% | 101%
O=C(O)/C(=C\c1ccc(Cl)cc1)c1ccc(Cl)cc1 | 95.9% | 82% | 97.2% | 92.9% | 98.1% | – | 97.6% | –
CC(C)OC(=O)c1ccc2[nH]c(O)c(C(=Nc3ccc(N(C)C(=O)CN4CCN(C)CC4)cc3)c3ccccc3)c2c1 | -47.7% (active) | -78.8% (active) | – | -65.5% (active) | -47.9% (active) | -84.2% (active) | -43.2% (active) | -64.6% (active)
O=C(/C=C/c1cn(-c2ccccc2)nc1-c1ccc([N+](=O)[O-])cc1)c1ccc(Cl)cc1 | 31.4% | 62.7% | – | 25.4% | -12.6% (active) | -22% (active) | 41.8% | -27.6% (active)
CO/N=C(/C)c1ccc(NC(=O)CSc2nnc(-c3ccncc3)n2-c2ccccc2)cc1 | 17.4% | 6.99% (active) | – | 42% | 4.38% (active) | 82.3% | 61.9% | 84.2%
Oc1ccc(CN2CCC(N3CCCCC3)CC2)c2cccnc12 | 15% | 38.9% | – | 11.8% | 18.9% | 32.2% | 30.8% | 30.2%
COc1cc(-c2nc(SCC(C)C)nc(Nc3cccc4ccccc34)c2C#N)cc(OC)c1OC | 70.3% | 110% | – | 94% | 37.7% | 118% | 97.5% | 95.3%
CC(C)=CCC[C@](C)(O)[C@H]1CC[C@]2(C)[C@@H]1CC[C@@H]1[C@@]3(C)Cc4nccnc4C(C)(C)[C@@H]3CC[C@]12C | 51.5% | 74.8% | – | -59.3% (active) | 46.9% | 79.4% | 75% | 71.1%
COc1ccc(-c2nnc(-c3ccc4c(c3)nc(-c3ccncc3)n4C3CCCCC3)o2)cc1 | 30.8% | 54.6% | – | 65.6% | 62.3% | 88.8% | 71.9% | 95.9%
Cc1nc(N2CCOCC2)sc1S(N)(=O)=O | 93% | 98.1% | – | 93.5% | 103% | 104% | 94.1% | 91.5%
O=C1N(Cc2ccccc2Cl)c2ccccc2C12NN=C(c1cccc(Cl)c1)S2 (stereo not given) | 6.86% (active) | -20% (active) | – | 1.43% (active) | 9.78% (active) | -61% (active) | 21.4% | 9.59% (active)
N#Cc1nn(-c2cc(=O)[nH]c3ccc(Cl)cc23)c(N)c1C#N | 67.2% | 87.9% | – | 100% | 84.4% | 92.7% | 106% | 91.1%
COc1cc(C(=O)n2nc(N3CCN(C)CC3)c3cc(N)ccc32)cc(OC)c1OC | 57.7% | 27.9% | – | 11.6% | 7.66% (active) | 89.7% | 57.9% | 30%
OCCOCCN(Cc1ccccn1)Cc1cc(I)cc(I)c1O | 93.9% | 81.6% | – | 76% | 73.4% | 111% | 91.3% | 95.5%
CC(=O)N1N=C(c2ccc(Nc3nc(Nc4ccc(Cl)cc4)nc(Nc4ccc(Cl)cc4)n3)cc2)CC1c1ccco1 (stereo not given) | 67.6% | 104% | – | 83% | 91.3% | 128% | 92.7% | 114%

Source: PubChem BioAssay (NCI)
